# Screening results (PubChem BioAssay)
# TGFb inhibitor: TGF-b pathway inhibition; HepG2 CAGA-GFP TGF-b/SMAD3 reporter, GFP fluorescence, 18 h; TGF-beta stimulated, 500 pg/mL final; Potency, µM (highest dose often 46.1 µM), for the others: top-dose activity, negative = inhibition, usual class: inhibitors; 410,000 tested, 1.2% active; AID 588855; also: potency is read from the fitted curve at half-maximal effect; % is scaled to controls: 0 for no effect and ±100 for the full control effect; nearly all actives have a fitted effect of over 65% in size
#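 HEPG2 CAGA-GFP reporter cells (1000/well, DMEM with 1% FBS) received compounds, then recombinant TGF-beta at 500 pg/mL final for 18 hours at 37 degrees C. Per-cell GFP summed per well was normalised to unstimulated and stimulated DMSO controls before curve fitting.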
# S-ASM inh: human S-ASM enzyme inhibition. P17405. placental ASM, HMU-PC fluorogenic substrate, 60 min. Potency, µM (series often up to 57.5 µM), for the others: top-dose activity change, negative = inhibition, most hits filed as inhibitors. 340,000 tested, 0.006% active. AID 504937; also: potency is read from the fitted curve at half-maximal effect
# Target sequence (P17405 47-631 limits assumed): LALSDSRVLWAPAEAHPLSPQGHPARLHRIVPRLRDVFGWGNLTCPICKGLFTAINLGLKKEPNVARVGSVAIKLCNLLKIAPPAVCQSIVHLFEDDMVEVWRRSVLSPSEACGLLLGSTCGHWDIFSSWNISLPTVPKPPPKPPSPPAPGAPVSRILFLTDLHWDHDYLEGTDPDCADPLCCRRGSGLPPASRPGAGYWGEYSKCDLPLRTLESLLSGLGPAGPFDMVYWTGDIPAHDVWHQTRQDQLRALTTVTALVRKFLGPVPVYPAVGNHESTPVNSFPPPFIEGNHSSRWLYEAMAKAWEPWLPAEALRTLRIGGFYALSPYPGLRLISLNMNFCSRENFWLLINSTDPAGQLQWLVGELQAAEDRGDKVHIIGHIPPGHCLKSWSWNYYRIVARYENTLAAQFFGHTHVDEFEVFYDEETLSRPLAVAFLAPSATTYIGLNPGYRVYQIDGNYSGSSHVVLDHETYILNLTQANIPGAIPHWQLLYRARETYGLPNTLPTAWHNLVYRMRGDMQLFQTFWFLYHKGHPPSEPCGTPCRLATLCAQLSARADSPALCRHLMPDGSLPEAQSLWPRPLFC
#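 Human placenta-derived ASM preincubated with compound 10 min at room temperature, then reacted with 9 uM (final) fluorogenic HMU-PC substrate for 60 min at 37 C. Stop solution raises pH to 10; fluorescence read at Ex 386/Em 447 nm.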
# IL-1B inflam inh: inflammasome signaling inhibition, IL-1 beta readout | THP-1 LPS/ATP IL-1B secretion, AlphaLISA, 16 h; hits give low values | activity change, % at 57.5 µM | 360,000 tested, 4.7% active | AID 743279; in the data active = activity change below about -50%; inconclusive = mostly about -30% to -49%; also: % is scaled to controls: 0 for no effect and ±100 for the full control effect
#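 THP-1 cells pretreated 1 hr with compounds (up to 57.5 uM final), then stimulated with LPS (250 ng/mL final) plus ATP (1.25 mM final); secreted IL-1B measured by AlphaLISA after 16 hr, decreased signal indicating inhibition.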
# HepG2 tox: HepG2 cytotoxicity, counter-screen for TGF-b inhibitors | 410,000 tested, 0.76% active | HepG2 CAGA-GFP viability, ATP luminescence, 18 h | AID 588856 | Potency, µM (highest dose often 46.1 µM), without a hit: top-dose activity change, negative = cytotoxicity, usual class: cytotoxic; also: potency is read from the fitted curve at half-maximal effect
#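 HepG2 CAGA-GFP cells (1000/well, DMEM with 1% FBS) received compound, then TGF-beta at 500 pg/mL final, and were incubated 18 hours at 37 degrees C. Viability was read by CellTiter-Glo luminescence. Media-only wells were set as complete cell-killing and DMSO as no toxicity.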
# TDP1 cell CPT: DT40-hTDP1 cell growth loss with CPT | Potency, µM (titrated, usually from 46.2 µM), for inactives: at the highest dose activity change, negative = growth inhibition, actives largely listed as inhibitors | 420,000 tested, 12% active | chicken DT40 Tdp1-/-;hTDP1 cells + 20 nM CPT, ATP luminescence, 48 h | AID 686979; also: potency is read from the fitted curve at half-maximal effect; % is scaled to controls: 0 for no effect and ±100 for the full control effect; nearly all actives have a fitted effect of over 55% in size
#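 Chicken DT40 Tdp1-/- cells complemented with human TDP1, 400 cells/well, exposed to compounds plus 20 nM camptothecin for at least 48 h at 37 C; viability read as ATP content by CellTiter-Glo luminescence.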
# DT40 TDP1 no CPT: qHTS for Inhibitors of human tyrosyl-DNA phosphodiesterase 1 (TDP1): qHTS in cells in absence of CPT. 420,000 tested, 15% active. DT40 Tdp1-/- hTDP1 cells, no CPT, ATP luminescence, 48 h. Potency, µM (doses to about 46.2 µM), for inactives: at the top dose activity change, negative = growth inhibition, most hits filed as inhibitors. AID 686978, 2013; also: potency is read from the fitted curve at half-maximal effect; % is scaled to controls: 0 for no effect and ±100 for the full control effect; nearly all actives have a fitted effect of over 55% in size
#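 DT40 Tdp1-/-;hTDP1 cells, no CPT (DMSO vehicle only), 400 cells/well; compounds pin-transferred; ≥48 hr, 37 °C; CellTiter-Glo 30 min RT dark, luminescence read.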
# * = called active by the depositor; i = inactive; ? = inconclusive; / = no result shown; ! = not confirmed by another sample. Hits are enriched below; roughly 19% of the tested compounds scored in any of these assays. Unless noted, calls follow the shape of the dose curve; as a rule, active = well fitted curve in the direction sought with a large enough effect; inconclusive = small, poorly fitted or top-dose-only effect, or another doubt; inactive = no such curve, though single readings can be large; an effect the other way counts as inactive or inconclusive.
SMILES,TGFb inhibitor,S-ASM inh,IL-1B inflam inh,HepG2 tox,TDP1 cell CPT,DT40 TDP1 no CPT
Nc1c(C(=O)NCc2ccco2)c2nc3ccccc3nc2n1Cc1ccc(F)cc1,?,i,?,6.5%,14.6µM*,?
N=C1c2ccccc2CN1NC(=O)c1ccc(Br)cc1,-12.2%,0.1%,-102.0*,-19.1%,-15.5%,2.2%
NC(CCP(=O)(O)O)C(=O)O (stereo unspecified),/,/,/,/,?,-10.2%
COc1ccc(-n2nnnc2C(c2ccnc3ccccc23)N2CCC3(CC2)C(=O)NCN3c2ccccc2)cc1 (stereo unspecified),-34.7%,/,0.0,6.0%,?,23.1µM*
O=c1[nH]c(O)c(/C=C2\C=Nc3ccc(OCc4ccccc4)cc32)c(=O)[nH]1,-16.9%,-13.7%,18.0,-2.2%,-0.4%,?
CN(C)[C@@H]1C(=O)C(C(N)=O)=C(O)[C@@]2(O)C(=O)C3=C(O)c4c(O)cccc4[C@@](C)(O)[C@H]3[C@H](O)[C@@H]12,10.0%,8.3%,4.4,-2.9%,7.31µM*!,5.8µM*!
O=C(O)c1[nH]n(-c2ccc(S(=O)(=O)O)cc2)c(=O)c1N=Nc1ccc(S(=O)(=O)O)cc1,4.0%,/,/,3.6%,?,?
COC(=O)C1(C(=O)OC)C[C@H](c2ccc(OC)cc2)N(Cc2ccccc2OC)[C@@H]1c1cccs1,/,/,?,/,16.4µM*,20.6µM*
COc1ccccc1N1CCN(Cc2cnc(-c3ccccc3)[nH]2)CC1,8.4%,-0.3%,/,-11.8%,-23.0%,?
CSC(=Nc1ccccc1)c1c(O)n(C)c(=O)n(C)c1=O,0.3%,1.4%,8.4,-21.6%,-12.0%,-8.4%
COCCCNC(=S)NCCCNc1nc2cc(C)cc(C)c2cc1C#N,?,227.1%,?,-28.9%,?,?
C=C(C=O)CC1CC(O)[C@]2(C)OC3CC4OC5C[C@]6(C)O[C@]7(C)CCC8OC9C[C@]%10(C)OC%11C(C)=CC(=O)OC%11CC%10OC9C[C@@H](C)C8OC7CC6O[C@]5(C)CC5OC5C4OC3CC2O1 (stereo partly specified),?,3.1%,-104.3*,-31.9%,0.411µM*,0.366µM*
O=C(Cn1c(=O)oc2ccccc21)Nc1nnc(N2CCCCCC2)s1,13.2%,-2.7%,7.4,-1.5%,-10.4%,-22.4%
COc1ccccc1CNc1nc(NCc2ccccc2SC)c2sccc2n1,?,/,-98.8*,-54.8%,6.51µM*,6.51µM*
COc1ccccc1N1CCN(S(=O)(=O)CCNC(=O)CCCc2ccccc2)CC1,-4.6%,-5.7%,-2.5,-2.0%,?,20.6µM*
CC(C)(C)OC(=O)N1CCCC(C(=O)Nc2cccc(C(=O)NCCc3ccccc3)c2)C1 (stereo unspecified),0.1%,-6.2%,9.7,-5.0%,14.6µM*,20.6µM*
C#CC1(O)CCC2C3CCC4=CC(=O)CCC4=C3C=CC21C (stereo unspecified),3.1%,33.3%,3.2,-7.5%,8.2µM*,14.6µM*
Clc1ccc(CSc2nnc(-c3ccccn3)n2Cc2ccco2)cc1Cl,?,/,-0.9,-22.2%,?,?
CC(C)[C@H](N)C(=O)OCC(CO)OCn1cnc2c(=O)[nH]c(N)nc21 (stereo partly specified),/,/,/,/,13.3µM*,10.6µM*
Cc1cccc(C)c1-n1nnnc1C(c1cccs1)N1CCC2(CC1)C(=O)NCN2c1ccccc1 (stereo unspecified),?,/,-4.4,-25.8%,14.6µM*,14.6µM*
CN1C(=O)c2ccccc2Sc2ccc(NC(=O)NCc3ccc(Cl)cc3)cc21,-3.1%,/,/,-3.1%,23.1µM*,16.4µM*
O=C(/C=C/c1ccc2c(c1)OCO2)c1c(O)n(CCc2ccccc2)c(=O)[nH]c1=O,4.4%,-7.4%,-4.9,-6.8%,?,?
Brc1ccc2c(c1)C(OC1CN3CCC1CC3)c1ccccc1CS2 (stereo unspecified),?,-0.1%,-79.7*,-123.6%,13µM*,5.17µM*
CC(C)(C)NC(=O)C1CC2CCCCC2CN1 (stereo unspecified),-13.3%,5.2%,2.0,-5.1%,-14.2%,-16.4%
COc1ccccc1N1CCN(Cc2cccc(OC)c2O)CC1,1.1%,18.2%,0.0,-34.7%,?,-20.0%
SMILES,TGFb inhibitor,S-ASM inh,IL-1B inflam inh,HepG2 tox,TDP1 cell CPT,DT40 TDP1 no CPT
Cc1cccc(-n2c(O)c(C=NCCN3CCCCC3)c(=O)[nH]c2=O)c1,0.0%,-3.2%,-17.8,-42.7%,0.7%,-4.7%
CC(=O)NCCc1c[nH]c2ccccc12,40.6%,-0.9%,5.3,2.1%,-0.5%,?
Cc1nn(Cc2ccccc2)c(Cl)c1C(=O)OCC(=O)N1CCCC1,22.3%,3.0%,-1.1,37.0%,-3.2%,-0.6%
CC(C)Oc1ccc(CCN)cc1Cl,6.8%,1.9%,4.3,12.1%,5.17µM*,5.8µM*
O=C(O)C(F)(F)S(=O)(=O)O,-4.5%,4.0%,54.9,0.9%,1.1%,-11.7%
Cc1ccsc1-c1nc(CSCC(=O)N2CCC3(CC2)OCCO3)c(C)o1,-0.3%,0.2%,-27.2,-26.8%,23.1µM*,16.4µM*
O=P1(Oc2ccccc2)CC=C[C@H](COCc2ccccc2)O1 (stereo partly specified),?,2.9%,-4.0,-6.6%,-8.3%,-25.6%
COP(=O)(OC)c1nc(-c2ccc([N+](=O)[O-])cc2)oc1N1CCCCC1,8.6%,-7.2%,-10.9,-12.7%,?,20.6µM*
O=C(CI)c1ccc(Cl)cc1,-1.9%,/,/,-4.8%,-20.2%,-4.0%
C1=NCCc2c1[nH]c1ccccc21,?,18.5%,50.2,-36.0%,-82.3%,?
CN(C)[C@@H]1C(=O)C(C(N)=O)=C(O)[C@@]2(O)C(=O)C3=C(O)c4c(O)ccc(Cl)c4[C@@](C)(O)[C@H]3C[C@@H]12,-0.7%,24.2%,-3.6,-38.3%,14.6µM*!,?
